From PubChem BioAssay
Active and inactive are the calls of the source. The rule behind the calls is not given here.

Each compound was assayed against Pantothenate synthetase (Mycobacterium tuberculosis (strain ATCC 25618 / H37Rv)) (UniProt P9WIL5) (assay: Coupled enzyme confirmation of inhibitors against recombinant Mtb PanC (AID 375;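 note: 0% = full reaction with vehicle and 100% = no enzyme background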)). Conditions: coupled enzyme assay; at 10 µM, active compounds read high.
Pantothenate synthetase (Mycobacterium tuberculosis (strain ATCC 25618 / H37Rv)), sequence (P9WIL5 whole entry, looked up): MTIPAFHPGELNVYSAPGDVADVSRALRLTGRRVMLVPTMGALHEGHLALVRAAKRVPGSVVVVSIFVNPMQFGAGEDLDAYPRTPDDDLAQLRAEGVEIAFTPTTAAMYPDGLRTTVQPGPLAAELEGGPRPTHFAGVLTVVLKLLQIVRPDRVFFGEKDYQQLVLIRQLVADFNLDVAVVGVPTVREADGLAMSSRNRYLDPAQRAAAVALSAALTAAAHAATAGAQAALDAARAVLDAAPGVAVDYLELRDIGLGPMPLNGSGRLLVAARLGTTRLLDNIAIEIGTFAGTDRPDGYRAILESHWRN

SMILES | inhibition
COc1ccc(CN(CC(=O)NCC2CCCO2)C(=O)CNS(=O)(=O)c2ccc(C)cc2)cc1 (stereo not given) | 9% (inactive)
Cc1cc(C)c2nc(N)sc2c1 | 0% (inactive)
c1ccc(CC2CCN(C(c3cccs3)c3nnnn3C3CCCC3)CC2)cc1 (stereo not given) | 3% (inactive)
OCc1nc(CO)n(Cc2ccccc2)n1 | 0% (inactive)
Cc1c(NC(=O)C(C)OC(=O)COc2cccc3c2OC(C)(C)C3)c(=O)n(-c2ccccc2)n1C (stereo not given) | 5% (inactive)
Cc1ccc(-c2c3c(=O)n(C)c(=O)n(C)c3cn2CCCN2CCOCC2)cc1 | 9% (inactive)
CCc1cc2c(=O)c(-c3ccc4c(c3)OCCO4)coc2cc1OC(=O)c1ccco1 | 0% (inactive)
COc1ccc(NC(=O)CSc2nnc(Cc3cccn3C)n2-c2ccc(F)cc2)cc1 | 0% (inactive)
CCN(CC)C(=O)c1ccc(CS(=O)(=O)c2ccc(OC)cc2)o1 | 1% (inactive)
O=C(NCCc1ccccc1)C1CCCN(S(=O)(=O)c2cccs2)C1 (stereo not given) | 9% (inactive)
O=C(O)c1cc(=O)c2c(OCC(O)COc3cccc4oc(C(=O)O)cc(=O)c34)cccc2o1 | 1% (inactive)
O=C(Nc1cccnc1)c1ccc2c(c1)C(=O)N(Cc1cccnc1)C2=O | 0% (inactive)
COC(=O)C(C)NC(=O)C12CC3CC(CC(C3)C1)C2 (stereo not given) | 0% (inactive)
COC(=O)C1C(=O)C2=C(CC1C)NC(=O)CC2c1ccccc1 (stereo not given) | 0% (inactive)
CCCN(CC1CC1)C(=O)Nc1ccccc1C | 1% (inactive)
COC(=O)c1cccc(NC(=O)NC2CCCN2S(=O)(=O)c2ccc(Cl)cc2)c1 (stereo not given) | 16% (inactive)
Cc1ccc(CNC(=O)CCCn2c(=O)c3ccccc3n(CC(=O)NCc3ccco3)c2=O)cc1 | 0% (inactive)
COc1ccc(C2CC(=O)C(C=NCCCN3CCOCC3)=C(O)C2)cc1 (stereo not given) | 0% (inactive)
Cc1ccc(NCc2nnc(SCC(=O)NCc3ccco3)n2CC2CCCO2)cc1Cl (stereo not given) | 3% (inactive)
CCCCN(C)CCCNC(=O)CC1Oc2ccccc2NC1=O (stereo not given) | 6% (inactive)

SMILES | inhibition
O=C(O)C1CSC2c3ccccc3C(=O)N12 (stereo not given) | 0% (inactive)
Cc1ccc(S(=O)(=O)N2CCN(S(=O)(=O)N(C)C)CC2)cc1 | 0% (inactive)
Cc1cc(=O)oc2cc(Oc3ncccn3)ccc12 | 6% (inactive)
CCn1cc(C(=O)OCc2ccc(F)cc2)c(=O)c2ccc(C)nc21 | 5% (inactive)
Cc1ccc(CN2C(=O)CCC2C(=O)NCCCN2CCCC(C)C2)cc1 (stereo not given) | 1% (inactive)
Cc1nn(C)c(C)c1CNC(=O)c1cc2n(n1)C(C(F)(F)F)CC(c1cccs1)N2 (stereo not given) | 7% (inactive)
O=C(Cn1cnc2c(nnn2Cc2ccccc2)c1=O)c1ccc(Cl)cc1 | 5% (inactive)
COC(=O)c1cc(Br)c(=O)n(-c2nccs2)c1 | 0% (inactive)
CC1=C(C#N)C(c2ccc3ncccc3c2)C(C#N)=C(C)N1 | 4% (inactive)
CC(C)c1nnc(SCC(=O)NCc2ccco2)n1C | 0% (inactive)
C[N+](C)(C)CCOP(=O)([O-])OC[C@H](O)CO | 1% (inactive)
COCc1nnc(NS(=O)(=O)c2ccc(Br)cc2)s1 | 2% (inactive)
CCOC(=O)CSC1=C(C#N)C(c2ccc(C)o2)CC(=O)N1 (stereo not given) | 0% (inactive)
O=c1oc2ccccc2c2c1ncn2-c1ccccc1 | 0% (inactive)
CCOC(=O)CSc1nnc(-c2ccc(NS(=O)(=O)c3ccc(C)cc3)cc2)o1 | 0% (inactive)
C=Cn1c(C(=O)O)cc(CC)c1-c1ccccc1 | 9% (inactive)
c1ccc(OCc2nc3ccccc3[nH]2)cc1 | 0% (inactive)
COc1ccc(C2CC(=O)c3c(C)nc(N4CCN(c5ccccc5)CC4)nc3C2)cc1 (stereo not given) | 0% (inactive)
CCOC(=O)[C@H](CCc1ccccc1)N[C@@H](C)C(=O)N1CCC[C@H]1C(=O)O | 0% (inactive)
CC1CCCCN1C(=O)Cn1nnc(-c2cccnc2)n1 (stereo not given) | 0% (inactive)
